Eight compounds from PubChem BioAssay (NCATS) can be followed below.

Molecules are shown by their SMILES. Several values for one entry are separate records, joined by “and”; a condition that tells them apart may be missing. Identical values can stand only once. Records with an inconclusive call do not appear. Some structures have more than one record in an assay (separate samples or runs), and their calls can disagree. Activity calls are given as the source filed them. Unless noted, calls come from the whole dose curve.

Test [1] concerns the target Peroxisome proliferator-activated receptor delta (Homo sapiens) (UniProt Q03181). As to the kind of experiment: qHTS assay for small molecule agonists of peroxisome proliferator-activated receptor delta signaling (AID 588534).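 Note: 0% = DMSO basal wells and 100% = positive control agonist at 10 µM.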 The gist of the method: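 Reporter cells were plated and held 5 hrs at 37 C before compounds were added. After 18 hrs at 37 C, CCF4 dye was loaded for 2 hrs at RT and fluorescence measured.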

Test [2] concerns the target Glucocorticoid receptor (Homo sapiens) (UniProt P04150). As to the kind of experiment: qHTS assay for small molecule agonists of glucocorticoid receptor signaling (AID 588532; active = well fitted curve in the direction sought with a large enough effect in the signal ratio, with a control signal flat; the % refers to the signal ratio;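 note: 100% = dexamethasone at 0.1 µM and 0% = DMSO only wells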). The settings on record: HeLa MMTV-bla, beta-lactamase ratio, agonist, 18 h; activation: stronger effect = higher value, percent of dexamethasone control, DMSO zero. The gist of the method:
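Quantitative HTS using CellSensor MMTV-bla HeLa cells in charcoal/dextran-treated serum; compounds tested up to 92 uM. After 18 h at 37 C, CCF4 dye reported reporter induction.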
Background: Quantitative high-throughput screening tests each substance at several concentrations.

Test [3] addresses Peroxisome proliferator-activated receptor gamma (Homo sapiens) (UniProt P37231). As to the kind of experiment: qHTS assay for small molecule antagonists of peroxisome proliferator-activated receptor gamma signaling (AID 588537; active = well fitted inhibition curve with a large enough effect in the signal ratio, with a control signal flat, not every such curve was filed as active; the % refers to the signal ratio; note: potency is the fitted concentration of half-maximal effect). The method, boiled down:
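Inhibitors of agonist-stimulated UAS-bla reporter activity were sought in HEK293 cells; rosiglitazone (50 nM) defined full signal and DMSO baseline. Curves fitted to Hill model gave IC50 and efficacy.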

The target of test [4] is Vitamin D3 receptor (Homo sapiens) (UniProt P11473). As to the kind of experiment: qHTS assay for small molecule agonists of vitamin D receptor signaling (AID 588543).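 Note: 0% = DMSO basal and 100% = reference agonist control.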 The method, boiled down: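 qHTS in agonist mode: compound titrations stimulate a VDR-driven β-lactamase reporter in HEK293T cells over 16 h at 37 °C. Response normalized to 50 nM 1α,25-dihydroxyvitamin D3 = 100%, DMSO = 0%; Hill fitting gives EC50 and maximal response.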

Test [5] has as its target Retinoic acid receptor RXR-alpha (Homo sapiens) (UniProt P19793). As to the kind of experiment: qHTS assay for small molecule agonists of retinoid X receptor alpha signaling (AID 588544).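 For activation: 0% = DMSO basal wells and 100% = reference agonist.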 Note: potency is the fitted concentration of half-maximal effect.
Test [6] has as its target Thyroid hormone receptor beta (Homo sapiens) (UniProt P10828). As to the kind of experiment: qHTS assay for small molecule agonists of thyroid hormone receptor beta signaling (AID 588545). The method, boiled down: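 In this cell-based screen, titrated compounds act on HEK 293 cells held in medium with 2% charcoal/dextran FBS, NEAA and pyruvate for 18 hrs at 37 C. Responses are expressed relative to T3 (10 nM) as 100% and basal DMSO as 0%.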

Test [7] in a line: qHTS assay for small molecule activators of the nuclear factor-kappa B (NF-kB) signaling pathway (AID 651749; active = well fitted activation curve with a large enough effect in the signal ratio; the % refers to the signal ratio; note: series mostly up to about 77 µM; % of control where 0% means no effect). The settings on record: NF-kB-bla ME-180 cells, beta-lactamase FRET ratio, 16 h; activation: stronger effect = higher value. The method, boiled down:
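Stably transfected ME-180 line; NF-kB response element upstream of beta-lactamase. Treatment: compound or DMSO, 16 hr. Detection: fluorescent FRET substrate.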

In test [8] the target is Peroxisome proliferator-activated receptor alpha (Homo sapiens) (UniProt Q07869). As to the kind of experiment: qHTS assay for small molecule agonists of the peroxisome proliferator-activated receptor alpha (PPARalpha) signaling pathway (AID 651778; active = well fitted curve in the direction sought with a large enough effect; an effect the other way counts as inactive or inconclusive; note: % of control where 0% means no effect). The settings on record: PathHunter PPARalpha complementation, chemiluminescence, 6 h; max response: stronger effect = higher value. The method, boiled down: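 Chemiluminescence from complemented enzyme reported PPARalpha activation in cells after 6 hr of compound treatment at 37 C. The detection reagent was incubated for 60 min at room temperature, and compounds were scored as agonists.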

Test [9] can be described thus: qHTS assay for small molecule agonists of the antioxidant response element (ARE) signaling pathway measured by Nrf2-dependant transcriptional activity (AID 720636; active = well fitted curve in the direction sought with a large enough effect in the repeat runs; an effect the other way counts as inactive or inconclusive; note: potency is the fitted concentration of half-maximal effect;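 for activation: HepG2 cells with an ARE-driven luciferase reporter; % of control where 0% means no effect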). The method, boiled down: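 Cells: ARE-luc HepG2 with Nrf2-responsive luciferase. Medium contained 1% dialyzed FBS. Compound exposure lasted 16 hr at 37 C and 5% CO2, followed by ONE-Glo luciferase detection.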

Test [10] is described as follows: qHTS assay for small molecule agonists of the antioxidant response element (ARE) signaling pathway measured by Nrf2-dependant transcriptional activity - cell viability counter screen (AID 720653; active = well fitted curve in the direction sought with a large enough effect in the repeat runs; an effect the other way counts as inactive or inconclusive; note: % is set by controls: 0 for no effect and ±100 for the full control effect). The settings on record: ARE-bla HepG2 viability, CellTiter-Glo ATP luminescence, 16 h; max response: stronger effect = lower value. The method, boiled down: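 Cytotoxicity counter screen: intracellular ATP quantified by CellTiter-Glo luminescence in the same ARE-bla HepG2 plates, after 16 h compound exposure and a 2 h beta-lactamase substrate step.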

A short description of test [11]: qHTS assay for cell viability of HEK293 cells (AID 743288; active = well fitted curve in the direction sought with a large enough effect; an effect the other way counts as inactive or inconclusive; note: % is set by controls: 0 for no effect and ±100 for the full control effect; nearly all actives have a fitted effect of over 50% in size). The settings on record: ATP luminescence (CellTiter-Glo), 18 h; max response: stronger effect = lower value. The gist of the method:
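The Tox21 protocol used parental HEK293 cells treated for 18 h at 37 C with compounds delivered by pintool; ATP-coupled luminescence after 30 min at room temperature gave viability.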

The nature of test [12]: qHTS assay for cell viability of the p53RE-bla HCT-116 cell line (AID 743292; active = well fitted curve in the direction sought with a large enough effect; an effect the other way counts as inactive or inconclusive; note: % is set by controls: 0 for no effect and ±100 for the full control effect; nearly all actives have a fitted effect of over 55% in size). The method, boiled down:
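HCT-116 p53RE-bla cells seeded 4,000/well; 5 h at 37 C; compound (DMSO) added; 16 h at 37 C; CellTiter-Glo added, 30 min RT; luminescence read.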

The target of test [13] is Vitamin D3 receptor (Homo sapiens) (UniProt P11473). As to the kind of experiment: qHTS assay for small molecule antagonists of vitamin D receptor signaling (AID 588541).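 Note: receptor activated by calcitriol during compound treatment; series mostly up to about 77 µM; % is set by controls: 0 for no effect and ±100 for the full control effect.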 The method, boiled down: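 Antagonist-mode beta-lactamase reporter assay: HEK293T VDR-UAS-bla cells were exposed to titrated compound alongside 1-alpha,25-dihydroxyvitamin D3 at 3 nM final for 16 h. Values were normalized to the 50 nM agonist control and DMSO basal, with IC50 and efficacy from Hill equation fits.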

Test [14] in a line: qHTS assay for small molecule agonists of retinoid X receptor alpha signaling (AID 588544).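 For activation: 0% = DMSO basal wells and 100% = reference agonist.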 Note: potency is the fitted concentration of half-maximal effect. The settings on record: HEK293T RXRa-UAS-bla, beta-lactamase reporter, 18 h; 530 nm emission.
A short description of test [15]: qHTS assay for small molecule antagonists of retinoid X receptor alpha signaling (AID 588546; active = well fitted inhibition curve with a large enough effect in the signal ratio, with a control signal flat, not every such curve was filed as active; the % refers to the signal ratio;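 note: cells stimulated with 9-cis-retinoic acid as agonist; % is set by controls: 0 for no effect and ±100 for the full control effect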). The settings on record: HEK293T RXRa-UAS-bla, beta-lactamase ratio, antagonist mode; measured here: W530 green channel, cytotoxicity proxy. The gist of the method: (§1)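 Beta-lactamase reporter inhibition, read as CCF4 fluorescence ratio (ex 405, em 460/530 nm) after 2 h at RT. HEK293T UAS-bla cells, 2500/well, were stimulated with 9-cis-RA at 500 or 100 nM final alongside test compound for 18 h at 37 C.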

For test [16], the target named is Retinoic acid receptor RXR-alpha (Homo sapiens) (UniProt P19793). The test is described as above. The settings on record: HEK293T RXRa-UAS-bla, beta-lactamase ratio, antagonist mode. The method, boiled down:
as §1

The nature of test [17]: qHTS assay for small molecule agonists of the antioxidant response element (ARE) signaling pathway (AID 651741; active = well fitted activation curve with a large enough effect in the signal ratio; the % refers to the signal ratio; note: potency is the fitted concentration of half-maximal effect). The method, boiled down: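 Seeding 2,000 ARE-bla HepG2 cells per well preceded a 5 h incubation at 37 C/5% CO2 and a 16 h compound exposure at 37 C. Beta-lactamase reporter activity was then quantified by fluorescence after 2 h with LiveBLAzer B/G FRET substrate.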

Test [18] has as its target Glucocorticoid receptor (Homo sapiens) (UniProt P04150). As to the kind of experiment: qHTS assay for small molecule antagonists of glucocorticoid receptor signaling (AID 588533; active = well fitted inhibition curve with a large enough effect in the signal ratio, with a control signal flat, not every such curve was filed as active; the % refers to the signal ratio;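 note: cells stimulated with 2 nM dexamethasone as agonist; % is set by controls: 0 for no effect and ±100 for the full control effect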). The method, boiled down:
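Antagonist-mode qHTS: compound titrations added to GRE-bla HeLa cells, then dexamethasone 2 nM final; 18 h, 37 C. CCF4 FRET fluorescence normalized to dexamethasone and DMSO; IC50 from Hill fit.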

Test [19] is described as follows: qHTS assay for small molecule antagonists of peroxisome proliferator-activated receptor delta signaling (AID 588535; active = well fitted inhibition curve with a large enough effect in the signal ratio, with a control signal flat, not every such curve was filed as active; the % refers to the signal ratio;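 for max response: cells co-treated with a PPAR-delta agonist as stimulator during compound exposure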). The settings on record: HEK293T PPARd-UAS-bla, beta-lactamase FRET ratio, 18 h; 460 nm channel. The method, boiled down:
(§2)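 Cell-based beta-lactamase assay in antagonist mode: 4000 HEK293T PPAR-delta-UAS-bla cells per well, 5 hr preincubation then 18 hr compound incubation at 37 C. IC50 obtained by Hill equation fitting.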

Test [20] deals with Peroxisome proliferator-activated receptor delta (Homo sapiens) (UniProt Q03181). The test is described as above. The gist of the method: as §2
Test [21] addresses Peroxisome proliferator-activated receptor gamma (Homo sapiens) (UniProt P37231). As to the kind of experiment: qHTS assay for small molecule agonists of peroxisome proliferator-activated receptor gamma signaling (AID 588536; active = well fitted curve in the direction sought with a large enough effect in the signal ratio, with a control signal flat, not every such curve was filed as active; the % refers to the signal ratio;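 note: 0% = DMSO basal wells and 100% = rosiglitazone at 2 µM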). The gist of the method: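 HEK293 UAS-bla reporter line, 1% charcoal/dextran FBS; titration, 16 h, 37 C; CCF4 loading 2 h RT; fluorescence 460/530 nm. Normalized to rosiglitazone 2 uM = 100%, DMSO = 0%.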

The target of test [22] is Thyroid hormone receptor beta (Homo sapiens) (UniProt P10828). As to the kind of experiment: qHTS assay for small molecule antagonists of thyroid hormone receptor beta signaling (AID 588547; active = well fitted inhibition curve with a large enough effect in the signal ratio, with a control signal flat, not every such curve was filed as active; the % refers to the signal ratio). The settings on record: TR-UAS-bla HEK293, beta-lactamase ratio, antagonist mode, 18 h. The method, boiled down:
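Inhibition of T3-driven (0.4nM final) beta-lactamase reporter activity was measured over 0.59 nM to 92 uM compound after 18 h at 37 C. The cells were GripTite HEK293 TR-UAS-bla in charcoal/dextran-stripped serum, with CCF4 ratio read-out and IC50 from Hill fits.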

A short description of test [23]: qHTS assay for small molecule activators of the p53 signaling pathway (AID 651743; active = well fitted activation curve with a large enough effect in the signal ratio, not every such curve was filed as active; the % refers to the signal ratio; note: series mostly up to about 92 µM; % of control where 0% means no effect). The settings on record: HCT-116 p53RE-bla, beta-lactamase FRET ratio, 16 h; activation: stronger effect = higher value. The method, boiled down: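 Screen for p53 pathway agonists uses stably transfected p53RE-bla HCT-116 cells, 4,000 per well, treated 16 h at 37 C with compounds in DMSO.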

The nature of test [24]: qHTS assay for environmental chemicals that activate the Aryl hydrocarbon Receptor (AhR) signaling pathway (AID 651777; active = well fitted curve in the direction sought with a large enough effect; an effect the other way counts as inactive or inconclusive; note: % of control where 0% means no effect; nearly all actives have a fitted effect of over 15% in size). The settings on record: 1A2-DRE human hepatoma cells, luciferase, 24 h; activation: stronger effect = higher value. The gist of the method: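 1A2-DRE human hepatoma reporter line; 1,200 cells/well; cmpd or DMSO 24 h, 37 C/5% CO2; One-Glo 30 min RT; luciferase lum.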

The target of test [25] is Nuclear receptor subfamily 1 group I member 2 (Rattus norvegicus) (UniProt Q9R1A7). As to the kind of experiment: qHTS assay for small molecule activators of the rat pregnane X receptor (rPXR) signaling pathway (AID 651751; call rule not given here; note: 0% is about no effect). The settings on record: rPXR reporter cells, luciferase (One-Glo), 24 h.
Chain of Nuclear receptor subfamily 1 group I member 2 (Rattus norvegicus) (Q9R1A7 whole entry, looked up): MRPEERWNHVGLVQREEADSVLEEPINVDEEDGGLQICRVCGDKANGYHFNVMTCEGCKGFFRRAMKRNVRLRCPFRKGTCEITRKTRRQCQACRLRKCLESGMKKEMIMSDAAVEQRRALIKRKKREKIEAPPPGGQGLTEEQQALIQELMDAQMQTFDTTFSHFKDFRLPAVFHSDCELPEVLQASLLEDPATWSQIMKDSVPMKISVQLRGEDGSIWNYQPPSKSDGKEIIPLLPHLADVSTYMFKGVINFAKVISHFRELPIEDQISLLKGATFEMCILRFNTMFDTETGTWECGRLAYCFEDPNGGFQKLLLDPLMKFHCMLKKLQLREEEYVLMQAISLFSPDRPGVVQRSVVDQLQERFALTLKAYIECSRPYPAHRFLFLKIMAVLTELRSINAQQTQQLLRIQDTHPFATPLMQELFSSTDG

Chain of Vitamin D3 receptor (Homo sapiens) (P11473 whole entry, looked up): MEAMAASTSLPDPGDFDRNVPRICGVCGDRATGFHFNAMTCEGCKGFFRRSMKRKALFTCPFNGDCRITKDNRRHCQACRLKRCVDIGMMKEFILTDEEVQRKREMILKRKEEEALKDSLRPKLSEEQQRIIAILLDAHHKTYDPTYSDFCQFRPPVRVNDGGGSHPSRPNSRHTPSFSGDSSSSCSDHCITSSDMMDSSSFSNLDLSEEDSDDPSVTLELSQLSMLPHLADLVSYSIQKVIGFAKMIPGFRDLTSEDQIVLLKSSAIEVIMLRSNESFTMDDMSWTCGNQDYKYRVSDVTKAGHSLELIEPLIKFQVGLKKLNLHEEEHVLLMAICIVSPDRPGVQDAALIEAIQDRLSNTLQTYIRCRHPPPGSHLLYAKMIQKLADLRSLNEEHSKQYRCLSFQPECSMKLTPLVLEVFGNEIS
Chain of Glucocorticoid receptor (Homo sapiens) (P04150 whole entry, looked up): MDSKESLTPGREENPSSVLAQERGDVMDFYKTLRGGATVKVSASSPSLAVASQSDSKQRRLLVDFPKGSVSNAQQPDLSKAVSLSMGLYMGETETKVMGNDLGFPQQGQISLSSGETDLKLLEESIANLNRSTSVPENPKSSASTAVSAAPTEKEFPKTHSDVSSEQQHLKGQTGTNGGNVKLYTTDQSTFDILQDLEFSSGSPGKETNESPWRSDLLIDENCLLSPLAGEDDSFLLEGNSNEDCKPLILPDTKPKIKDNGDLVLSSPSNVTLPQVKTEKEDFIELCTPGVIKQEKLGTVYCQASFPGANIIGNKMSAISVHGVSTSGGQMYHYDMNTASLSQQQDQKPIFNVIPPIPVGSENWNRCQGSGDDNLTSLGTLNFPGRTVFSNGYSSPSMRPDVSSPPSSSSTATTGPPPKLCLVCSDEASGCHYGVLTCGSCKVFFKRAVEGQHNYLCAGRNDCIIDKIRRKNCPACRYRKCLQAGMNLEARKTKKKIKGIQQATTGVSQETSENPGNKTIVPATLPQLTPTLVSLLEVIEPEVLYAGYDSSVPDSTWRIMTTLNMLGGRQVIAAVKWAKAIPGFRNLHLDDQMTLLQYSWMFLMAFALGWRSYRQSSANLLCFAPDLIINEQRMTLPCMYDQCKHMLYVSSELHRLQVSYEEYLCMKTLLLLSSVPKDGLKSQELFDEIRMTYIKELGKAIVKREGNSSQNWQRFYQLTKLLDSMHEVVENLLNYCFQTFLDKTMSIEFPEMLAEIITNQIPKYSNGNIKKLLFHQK
Chain of Peroxisome proliferator-activated receptor gamma (Homo sapiens) (P37231 whole entry, looked up): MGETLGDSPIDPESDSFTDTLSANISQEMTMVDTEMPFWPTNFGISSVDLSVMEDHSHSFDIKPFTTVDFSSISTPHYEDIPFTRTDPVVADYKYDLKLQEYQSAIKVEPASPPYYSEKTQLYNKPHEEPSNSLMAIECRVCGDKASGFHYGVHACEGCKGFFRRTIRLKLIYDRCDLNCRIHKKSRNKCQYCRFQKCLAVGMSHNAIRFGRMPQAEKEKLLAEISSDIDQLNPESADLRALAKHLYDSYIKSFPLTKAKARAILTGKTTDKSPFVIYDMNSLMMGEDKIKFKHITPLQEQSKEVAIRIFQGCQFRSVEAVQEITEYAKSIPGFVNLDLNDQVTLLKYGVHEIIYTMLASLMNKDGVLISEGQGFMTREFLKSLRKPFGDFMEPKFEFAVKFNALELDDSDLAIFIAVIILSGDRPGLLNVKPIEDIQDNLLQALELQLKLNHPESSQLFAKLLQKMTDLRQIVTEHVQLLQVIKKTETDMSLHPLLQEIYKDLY
Chain of Retinoic acid receptor RXR-alpha (Homo sapiens) (P19793 whole entry, looked up): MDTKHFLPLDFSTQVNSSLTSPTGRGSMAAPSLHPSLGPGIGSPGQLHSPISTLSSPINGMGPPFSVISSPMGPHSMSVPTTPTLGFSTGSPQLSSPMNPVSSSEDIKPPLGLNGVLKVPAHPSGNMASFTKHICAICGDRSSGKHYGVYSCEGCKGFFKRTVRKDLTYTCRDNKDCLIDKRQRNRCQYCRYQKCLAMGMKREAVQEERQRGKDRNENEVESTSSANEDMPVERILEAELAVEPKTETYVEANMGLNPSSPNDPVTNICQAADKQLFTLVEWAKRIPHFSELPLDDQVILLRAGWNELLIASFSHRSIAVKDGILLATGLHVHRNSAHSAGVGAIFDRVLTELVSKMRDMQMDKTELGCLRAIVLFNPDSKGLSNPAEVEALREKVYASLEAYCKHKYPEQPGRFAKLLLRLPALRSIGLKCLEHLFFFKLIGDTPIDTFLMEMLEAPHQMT
Chain of Thyroid hormone receptor beta (Homo sapiens) (P10828 whole entry, looked up): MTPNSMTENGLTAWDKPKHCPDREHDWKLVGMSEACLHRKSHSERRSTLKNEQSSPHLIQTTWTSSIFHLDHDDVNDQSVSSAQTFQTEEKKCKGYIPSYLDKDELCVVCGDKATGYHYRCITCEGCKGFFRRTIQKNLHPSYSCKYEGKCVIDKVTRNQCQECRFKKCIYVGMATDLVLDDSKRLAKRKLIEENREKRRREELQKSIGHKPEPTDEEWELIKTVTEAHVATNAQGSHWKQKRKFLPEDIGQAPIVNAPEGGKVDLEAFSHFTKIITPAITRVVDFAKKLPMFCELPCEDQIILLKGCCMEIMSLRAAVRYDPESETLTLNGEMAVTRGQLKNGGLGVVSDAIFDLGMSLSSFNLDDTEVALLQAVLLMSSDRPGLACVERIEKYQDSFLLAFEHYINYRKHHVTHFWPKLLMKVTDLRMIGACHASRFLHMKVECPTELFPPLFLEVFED
Chain of Peroxisome proliferator-activated receptor delta (Homo sapiens) (Q03181 whole entry, looked up): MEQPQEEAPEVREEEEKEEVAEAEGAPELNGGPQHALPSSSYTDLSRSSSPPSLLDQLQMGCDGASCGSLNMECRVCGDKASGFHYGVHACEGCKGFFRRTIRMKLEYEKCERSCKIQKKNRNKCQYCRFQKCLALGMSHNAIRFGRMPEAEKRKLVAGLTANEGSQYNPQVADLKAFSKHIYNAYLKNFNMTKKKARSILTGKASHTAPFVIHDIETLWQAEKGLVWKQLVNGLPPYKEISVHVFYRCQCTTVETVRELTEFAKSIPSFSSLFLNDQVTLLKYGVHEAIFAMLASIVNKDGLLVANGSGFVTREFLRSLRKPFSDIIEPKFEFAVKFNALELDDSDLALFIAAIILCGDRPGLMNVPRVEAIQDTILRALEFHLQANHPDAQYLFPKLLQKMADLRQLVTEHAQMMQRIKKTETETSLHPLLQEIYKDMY
Chain of Peroxisome proliferator-activated receptor alpha (Homo sapiens) (Q07869 whole entry, looked up): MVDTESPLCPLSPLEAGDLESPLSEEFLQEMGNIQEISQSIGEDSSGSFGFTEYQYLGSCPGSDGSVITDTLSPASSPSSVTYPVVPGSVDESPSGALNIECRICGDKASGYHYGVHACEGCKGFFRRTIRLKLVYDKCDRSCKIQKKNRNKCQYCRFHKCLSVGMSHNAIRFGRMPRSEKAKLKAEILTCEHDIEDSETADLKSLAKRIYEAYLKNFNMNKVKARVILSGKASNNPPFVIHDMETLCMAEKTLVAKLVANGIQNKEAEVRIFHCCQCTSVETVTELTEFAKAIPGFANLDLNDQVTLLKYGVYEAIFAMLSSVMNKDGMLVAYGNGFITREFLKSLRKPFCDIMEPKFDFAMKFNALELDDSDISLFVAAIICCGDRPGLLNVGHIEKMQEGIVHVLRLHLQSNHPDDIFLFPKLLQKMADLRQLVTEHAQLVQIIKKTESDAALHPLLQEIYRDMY

For `CCCCC(CC)COC(C)=O` (stereo unspecified), the compound was called inactive in test [1].

In the case of `CC(C)C(C)C`, the compound was called inactive in [1].

As to `N#Cc1c[nH]cc1-c1cccc2c1OC(F)(F)O2`, the results for the activation in test [2] and in test [7] were -6.3% (inactive) and -3.39% (inactive), respectively. The compound was called inactive in test [1] and in test [4]. For the same compound, the Potency in test [3] is 31.6 µM (active); in test [5], 2.24 µM (active). Further, the Potency entry in test [6], in [9] and in test [12] was “inactive” throughout. The values for the max response in [8], in [10] and in test [11] were -0.738% (inactive), -6.59% (inactive) and -14.2% (inactive), respectively.

As for `CCCCCCCCCCCCCCC1CO1` (stereo unspecified), in [1], the outcome was inactive.

In the case of `S=C([S-])NCCNC(=S)[S-].[Zn+2]`, the activation in test [2] is 4.35% (inactive). The Potency entry in [13] and in [5] was “inactive” throughout. Also, the max response in [14] was 2.58%; in test [15] it was -2.08% and 15.4%; in test [16] it was 15.4% (inactive) and -59.9% (inactive). The Potency in test [17] is 21.7 µM (active) and 27.3 µM (active); in [9], “inactive and 68.6 µM (active)”.

Turning to `CC(C)Nc1ccccc1`, the compound was called inactive in test [1].

Consider `ON=C1CCCCC1`, for which the outcome in test [1] was inactive.

On to `O=[N+]([O-])c1ccc(Oc2ccc(Cl)cc2Cl)cc1`, for which the Potency entry in test [18], in [20], in test [21], in test [3], in [13] and in test [6] was “inactive” in each case. Also, the Potency entry in test [12] is “inactive”. Besides, the result in [1] and in test [4] was inactive. In addition, the max response was -2.51% in test [19]; -7.09% in test [15]; 5.62% (inactive) in [16]; 5% (inactive) in test [8]; -3.33% (inactive) in test [10]; -5.28% (inactive) in [11]. In test [25], the max response was 6.97% (inactive). Further, in test [22], the activity change % (negative = inhibition) was -8.47% (inactive). Besides, the Potency in test [17] was 48.6 µM (active). The activation in test [23] is -0.909% (inactive); in test [7], -1.65% (inactive); in test [24], 0.167% (inactive).
